From PubChem BioAssay (Tox21)
Values joined by “and” are separate entries in the source; they are usually repeats but may differ in a detail not shown here. Equal entries are not always repeated. Inconclusive results are not listed. Entries that show only a call come without a potency. Active and inactive are the calls of the source. Calls follow the shape of the dose curve; as a rule, active = well fitted cell-killing curve with a large enough effect in the repeat runs; inconclusive = weak or mixed curves, or effect the other way; inactive = flat fitted curve, though single readings scatter.

Tests used:
[1] = cAMP Responsive Elements (CRE) small molecule antagonists, cell-based qHTS assay: qHTS cell viability counter screen (AID 2060913); details: CRE-bla HEK293T viability, CellTiter-Glo luminescence, 5 h; series mostly up to 92.4 µM; also: nearly all actives have a fitted effect of over 40% in size
How it was run: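 Viability of NKH477-stimulated (0.25 uM final) CRE-bla HEK293T cells is measured by CellTiter-Glo luminescence following 3 hrs compound exposure at 37 C.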

[2] = cAMP Responsive Elements (CRE) small molecule agonists, cell-based qHTS assay: qHTS cell viability counter screen (AID 2060914); details: CRE-bla HEK293T viability, CellTiter-Glo luminescence, 5 h; series mostly up to 92.4 µM; also: nearly all actives have a fitted effect of over 50% in size
How it was run: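 In the same wells as the reporter read, viability of CRE-bla HEK 293T cells was quantified by CellTiter-Glo luminescence after a 3 h compound exposure.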
Potency is read from the fitted curve at half-maximal effect.

## CN(C)C(=O)Nc1ccc(Cl)cc1
[1]
  Potency: inactive
[2]
  Potency: inactive

## OCCOCCO
[1]
  Potency: inactive
[2]
  Potency: inactive

## CCCCCCCCCCCCCl
[1]
  Potency: inactive
[2]
  Potency: inactive

## O=S(=O)(O)C(F)(F)C(F)(F)C(F)(F)C(F)(F)C(F)(F)C(F)(F)F
[1]
  Potency: inactive
[2]
  Potency: inactive

## c1ccc(C2CO2)cc1 (stereo not given)
[1]
  Potency: inactive
[2]
  Potency: inactive

## C#C[C@]1(O)CC[C@H]2[C@@H]3CCC4=CC(=O)CC[C@]4(C)[C@H]3CC[C@@]21C
[1]
  Potency: inactive
[2]
  Potency: inactive

## Cc1ccc(N)cc1Cl
[1]
  Potency: inactive
[2]
  Potency: inactive

## CCOC(=O)/C=C(C)/C=C/C[C@@H](C)CCCC(C)C
[1]
  Potency: inactive
[2]
  Potency: inactive

## CCC(CC)(CNC(=O)CCCO)c1cccc(OC)c1
[1]
  Potency: inactive
[2]
  Potency: inactive

## CCOC(=O)COc1ccc(Cl)cc1Cl
[1]
  Potency: inactive
[2]
  Potency: inactive

## CCOC(=O)N(C)N=O
[1]
  Potency: inactive
[2]
  Potency: inactive

## O.O.O.O.O.O.O=S(=O)([O-])[O-].[Ni+2]
[1]
  Potency: inactive
[2]
  Potency: inactive

## CCC(C)(C)C(=O)OC1=C(c2ccc(Cl)cc2Cl)C(=O)OC12CCCCC2
[1]
  Potency: inactive
[2]
  Potency: inactive

## CCC(C)(C)O
[1]
  Potency: inactive
[2]
  Potency: inactive

## C=C1CC[C@@]2(O)[C@H]3Cc4ccc(O)c5c4[C@@]2(CCN3CC2CC2)[C@H]1O5
[1]
  Potency: inactive
[2]
  Potency: inactive

## ClC1(Cl)C2(Cl)C3(Cl)C4(Cl)C(Cl)(Cl)C5(Cl)C3(Cl)C1(Cl)C5(Cl)C24Cl (stereo not given)
[1]
  Potency: inactive
[2]
  Potency: inactive

## CC(C)(c1ccc(OCC2CO2)cc1)c1ccc(OCC2CO2)cc1 (stereo not given)
[1]
  Potency: inactive
[2]
  Potency: inactive

## CCCCCCCCCCBr
[1]
  Potency: inactive
[2]
  Potency: inactive

## OP(O)c1ccccc1
[1]
  Potency: inactive
[2]
  Potency: inactive

## CCC(C)(C)c1ccc(O)c(C(C)(C)CC)c1
[1]
  Potency: 27.3 µM (active)
[2]
  Potency: 30.3 µM (active) and 24.3 µM (active)

## CNC(=O)O/N=C/C(C)(C)SC
[1]
  Potency: inactive
[2]
  Potency: inactive

## Clc1ccc(C(OCCN2CCCCC2)c2ccccc2)cc1 (stereo not given)
[1]
  Potency: inactive
[2]
  Potency: inactive

## Nc1cccc2ccccc12
[1]
  Potency: inactive
[2]
  Potency: inactive

## ClC(Cl)C(Cl)(Cl)Cl
[1]
  Potency: inactive
[2]
  Potency: inactive

## O=CC(Br)(Br)Br
[1]
  Potency: inactive
[2]
  Potency: inactive

## CC[N+]1(C)CCCC1
[1]
  Potency: inactive
[2]
  Potency: inactive

## CNC(=O)Oc1cccc2ccccc12
[1]
  Potency: inactive
[2]
  Potency: inactive

## c1ccc2c(c1)oc1ccccc12
[1]
  Potency: inactive
[2]
  Potency: inactive

## NC1(c2ccccc2)CCCCC1
[1]
  Potency: inactive
[2]
  Potency: inactive

## O=P(O)(O)c1ccccc1
[1]
  Potency: inactive
[2]
  Potency: inactive

## CC1(C)[C@H](C(=O)O[C@H](C#N)c2cccc(Oc3ccccc3)c2)[C@@H]1C=C(Br)Br
[1]
  Potency: inactive
[2]
  Potency: inactive

## ClCCN1CCCC1
[1]
  Potency: inactive
[2]
  Potency: inactive

## Sc1ccccc1Cl
[1]
  Potency: inactive
[2]
  Potency: inactive

## Cl/C=C\Cl
[1]
  Potency: inactive
[2]
  Potency: inactive

## CC(C)N(C(=O)COc1nnc(C(F)(F)F)s1)c1ccc(F)cc1
[1]
  Potency: inactive
[2]
  Potency: inactive

## CCN(CC)c1ccccc1
[1]
  Potency: inactive
[2]
  Potency: inactive

## II
[1]
  Potency: inactive
[2]
  Potency: inactive

## CCN[C@@H](C)Cc1ccccc1
[1]
  Potency: inactive
[2]
  Potency: inactive

## CCCCCC[n+]1ccccc1
[1]
  Potency: inactive
[2]
  Potency: inactive

## O=S1(=O)OCCO1
[1]
  Potency: inactive
[2]
  Potency: inactive

## CCc1cc2c(s1)-n1c(C)nnc1CN=C2c1ccccc1Cl
[1]
  Potency: inactive
[2]
  Potency: inactive

## N#CC(CCc1ccc(Cl)cc1)(Cn1cncn1)c1ccccc1 (stereo not given)
[1]
  Potency: inactive
[2]
  Potency: inactive

## Clc1ccc(C2(Cn3cncn3)OCCO2)c(Cl)c1
[1]
  Potency: inactive
[2]
  Potency: inactive

## CN(C)CCc1c[nH]c2ccc(O)cc12
[1]
  Potency: inactive
[2]
  Potency: inactive

## CC[n+]1c(-c2ccccc2)c2cc(N)ccc2c2ccc(N)cc21
[1]
  Potency: inactive
[2]
  Potency: inactive

## C=CC(=C)C
[1]
  Potency: inactive
[2]
  Potency: inactive

## ClC(Cl)c1ccccc1
[1]
  Potency: inactive
[2]
  Potency: inactive

## Cc1ccc(C(=O)Cl)cc1
[1]
  Potency: inactive
[2]
  Potency: inactive

## ClC(Cl)(Cl)Br
[1]
  Potency: inactive
[2]
  Potency: inactive

## C=C(Cl)Cl
[1]
  Potency: inactive
[2]
  Potency: inactive

## CC(C(=O)c1ccccc1)N(C)C (stereo not given)
[1]
  Potency: inactive
[2]
  Potency: inactive

## CC1CN1P(=O)(N1CC1C)N1CC1C (stereo not given)
[1]
  Potency: inactive
[2]
  Potency: inactive

## C[C@]12CCC(=O)C=C1CC[C@@H]1[C@@H]2CC[C@]2(C)C(=O)CC[C@@H]12
[1]
  Potency: inactive
[2]
  Potency: inactive

## CCC(C)(C)c1cc(-n2nc3ccccc3n2)c(O)c(C(C)(C)CC)c1
[1]
  Potency: inactive
[2]
  Potency: inactive

## N#Cc1sc2c(=O)c3ccccc3c(=O)c=2sc1C#N
[1]
  Potency: 61.1 µM (active)
[2]
  Potency: 54.5 µM (active)

## CCC1(CC)C(=O)N=C(O)NC1=O
[1]
  Potency: inactive
[2]
  Potency: inactive

## C[C@H]1CNCCc2ccc(Cl)cc21
[1]
  Potency: inactive
[2]
  Potency: inactive

## Cn1cc[n+](C)c1 (tested in a mixture with another compound)
[1]
  Potency: inactive
[2]
  Potency: inactive

## CCOC(=O)C(c1c(O)c2ccccc2oc1=O)c1c(O)c2ccccc2oc1=O
[1]
  Potency: inactive
[2]
  Potency: inactive

## CCCOC(=O)c1cncn1C(C)c1ccccc1 (stereo not given)
[1]
  Potency: inactive
[2]
  Potency: inactive
